Compound activity deposited in PubChem BioAssay by National Center for Advancing Translational Sciences (NCATS).
BAZ2B inh – blocks human BAZ2B | AlphaScreen BAZ2B-H3K14Ac peptide displacement | AID 504333 | Potency, µM (top dose mostly 114 µM), for the others: at the top dose activity change, negative = inhibition, actives largely listed as inhibitors | Q9UIF8 | actives 4.4% (n = 360,000); also: % is scaled to controls: 0 for no effect and ±100 for the full control effect; nearly all actives have a fitted effect of over 60% in size
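In this displacement format the biotinylated H3(5-23) peptide acetylated at Lys14 serves as ligand at 50 nM, with BAZ2B at 50 nM in PBS pH 7.4 containing 0.01% Tween-20. Donor and acceptor beads are 10 ug/mL final.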
Sfp PPTase inh – blocks B. subtilis Sfp PPTase activity; Q9F4F7; Biochemical Sfp PPTase activity, qHTS; Potency, µM, for the others: largest response in the series, negative = inhibition, most hits filed as inhibitors; actives 3.5% (n = 310,000);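 also: the enzyme is Sfp with the accession as filed and its product quenches rhodamine fluorescence; 0% = enzyme reaction without inhibitor and -100% = no enzyme wells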
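Buffer: 50 mM Hepes-Na pH 7.6, 10 mM MgCl2, 0.01% Nonidet P-40, 0.01% BSA. Enzyme 15 nM, pre-exposed to compound 15 min; substrates then added and fluorescence change tracked over 30 min.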
G9a inh – G9a (human) methyltransferase inhibition; Q96KQ7; G9a H3K9 monomethylation, AlphaScreen, 2 h; Potency, µM (doses to about 102 µM), for inactives: at the highest dose activity, negative = inhibition, hits mostly inhibitors; actives 8.8% (n = 350,000); AID 504332; also: % is scaled to controls: 0 for no effect and ±100 for the full control effect; nearly all actives have a fitted effect of over 75% in size
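Readings reflect AlphaScreen signal from monomethyl-H3K9 antibody detection. HMT at 20 nM; substrate b-H3K9 500 nM; cofactor SAM 20 uM; 2 h RT reaction; compounds tested as titrations in qHTS with 15 min preincubation.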
JMJD2A Tudor inh – blocks the human JMJD2A Tudor domain; O75164; AlphaScreen JMJD2A-Tudor / H3K4me3 peptide binding; AID 504339; Potency, µM (doses to about 114 µM), without a hit: at the highest dose activity change, negative = inhibition, most hits filed as inhibitors; actives 4.4% (n = 390,000); also: % is scaled to controls: 0 for no effect and ±100 for the full control effect; nearly all actives have a fitted effect of over 50% in size
12-LOX inh – blocks human arachidonate 12S-lipoxygenase | actives 1.1% (n = 580,000) | purified 12hLO, xylenol orange hydroperoxide absorbance | P18054 | Potency, µM (titrated, usually from 108 µM), without a hit: top-dose activity change, negative = inhibition, most hits filed as inhibitors; also: % is scaled to controls: 0 for no effect and ±100 for the full control effect
Target sequence (P18054 whole entry, looked up): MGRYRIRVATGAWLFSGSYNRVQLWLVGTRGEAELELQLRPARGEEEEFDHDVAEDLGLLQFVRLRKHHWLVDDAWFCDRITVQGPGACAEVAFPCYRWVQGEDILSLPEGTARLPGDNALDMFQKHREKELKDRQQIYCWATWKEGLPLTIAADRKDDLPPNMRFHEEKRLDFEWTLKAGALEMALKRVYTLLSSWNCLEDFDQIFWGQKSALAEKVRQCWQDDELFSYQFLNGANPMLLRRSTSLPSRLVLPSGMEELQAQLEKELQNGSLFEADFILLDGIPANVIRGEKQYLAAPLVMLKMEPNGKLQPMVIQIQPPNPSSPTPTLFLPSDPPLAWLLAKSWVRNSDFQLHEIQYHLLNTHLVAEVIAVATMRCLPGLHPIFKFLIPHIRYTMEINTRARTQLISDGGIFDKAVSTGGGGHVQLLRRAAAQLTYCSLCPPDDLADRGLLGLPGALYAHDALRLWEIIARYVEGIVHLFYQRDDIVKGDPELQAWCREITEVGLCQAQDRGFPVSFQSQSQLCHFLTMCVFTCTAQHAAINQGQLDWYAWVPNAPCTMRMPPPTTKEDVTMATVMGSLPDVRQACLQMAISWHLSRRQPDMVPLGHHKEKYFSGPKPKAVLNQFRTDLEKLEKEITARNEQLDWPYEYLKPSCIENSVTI
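Purified human 12hLO (150 nM final) in 25 mM Hepes, 0.01% Triton X-100, pH 7.0 was preincubated 15 min at room temperature with compound. Then 40 uM arachidonic acid was added, 30 min. Hydroperoxide was read by Fe-XO absorbance ratio 573/405 nm.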
HP1b chromo inh – blocks HP1-beta chromodomain binding to methylated histone tails; actives 0.56% (n = 390,000); AlphaScreen HP1-beta / biotin-H3K9me3 peptide binding; P83916; Potency, µM (doses to about 114 µM), inactives show top-dose activity change, negative = inhibition, most hits filed as inhibitors; AID 540317; also: nearly all actives have a fitted effect of over 70% in size
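Compound inhibition of the preformed complex between 50 nM HP1-beta and 50 nM biotinylated H3K9me3 peptide was read by AlphaScreen. Buffer was PBS pH 7.4 with 0.01% Tween-20. Incubations ran 30 min at room temperature, with 10 ug/mL donor/acceptor beads.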
An asterisk follows results filed as active; ? = inconclusive; / = no result given; [ ] = remark or other dose. An excerpt weighted towards active compounds, which were near 8.7% of everything screened. Calls follow the shape of the dose curve; as a rule, active = well fitted curve in the direction sought with a large enough effect; inconclusive = small, poorly fitted or top-dose-only effect, or another doubt; inactive = no such curve, though single readings can be large; an effect the other way counts as inactive or inconclusive. Potency is read from the fitted curve at half-maximal effect.

SMILES | BAZ2B inh | Sfp PPTase inh | G9a inh | JMJD2A Tudor inh | 12-LOX inh | HP1b chromo inh
Cc1ccc2c(c1)N(C)/C(=C/c1cccc[n+]1CCO)S2 | -1% | 3% | 32µM* | ? | -57% | 16%
CCOc1ccc(NC(C)=O)cc1 | 0% | 5% | 24%[21.5 µM] | -7% | 1% | 21%
Cc1ccc2nc(N3C(=O)C(O)=C(C(=O)c4ccc(C)o4)C3c3ccco3)sc2c1 (stereo not drawn) | 50µM* | / | ? | 50µM* | 0.56µM* | -12%
CC12CCC(C(=O)N(CSC(=S)N/N=C\c3ccccc3O)C1=O)C2(C)C (stereo not drawn) | 2.8µM* | 38% | 4.5µM* | 40µM* | 0% | -15%
O=C(CCCCCN1C(=O)CCC1=O)Nc1ncn[nH]1 | 50µM* | -11% | 13%[12.7 µM] | 50µM* | 170% | 47%
Cc1ncc(N=Nc2ccccc2)c(-c2ccccc2)n1 | 14µM* | -1% | ? | 40µM* | -9% | 32µM*
CCC(C)NCCCCOc1ccc(Br)cc1 (stereo not drawn) | ? | -13% | 8.9µM* | 1.6µM* | -10% | ?
COC(=O)c1c(NC(C)=O)sc(C(=O)Nc2ccccc2F)c1C | -5% | 71µM* | / | ? | -26% | -14%
CC(=O)Oc1ccc2c(=O)c(Oc3ccc(F)cc3)c(C(F)(F)F)oc2c1 | / | / | / | / | -17% | /
CS(=O)(=O)N1CCN(c2ccc(NCc3ccccc3)nn2)CC1 | / | / | / | / | -4% | /
Cc1cccc(C(=O)NCCC2CCN(C(=O)Nc3cc(F)ccc3F)CC2)c1 | / | / | / | / | 47% | /
O=C(c1ccccc1)N1CCN(C2C3CC4CC(C3)CC2C4)CC1 (stereo not drawn) | 13% | -6% | 3% | -7% | 20% | 22%
CCCOc1ccc(/C=N/Nc2ccccc2[N+](=O)[O-])c(OCCC)c1 | 2.5µM* | -1% | 8.9µM* | 14µM* | -27% | 22µM*
Cc1oc(/N=C/c2ccc(Cl)cc2)c(C#N)c1C | 3% | 6% | -20%[59 µM] | -35% | ? | -12%
Cc1cc(OCCCn2ccnc2)ccc1[N+](=O)[O-] | 56µM* | ? | / | 6.3µM* | -19% | ?
Cc1ccc(OC(=O)N2CCC(Oc3ccc4c(cnn4CCC(=O)O)c3)CC2)cc1 | / | / | / | / | 9%[176 µM] | /
CCN1CCN(c2nc(Nc3ccc(C)c(C)c3)nc(N)c2[N+](=O)[O-])CC1 | ? | 11% | 10µM* | ? | -27% | ?
CCOC(=O)C1(C)C=C(Nc2ccc(OC)cc2)C(=O)N1c1ccccc1 (stereo not drawn) | 3% | / | ? | -17% | -21% | -1%
CC1(C)Cc2c(sc3ncnc(NN)c23)CO1 | 79µM* | 40µM* | 19% | 50µM* | -25% | 20%
O=C(CSc1nnnn1-c1ccc(F)cc1)c1ccc(O)c(O)c1 | 45µM* | 2% | ? | ? | 14µM* | -14%
CC(CNC(=O)C1CCCC1)NC(=O)C1CCCC1 (stereo not drawn) | / | / | / | / | -5% | /
NC(=O)C[C@H]1NC(=O)[C@H](CCC(=O)O)NC(=O)c2cc([N+](=O)[O-])cc(I)c2NCCC[C@@H](C(N)=O)NC1=O | ? | 2% | 45µM* | -19% | -15% | 41%
COc1ccc(-c2nc3cc(C)ccc3cc2CN2CCCC(OC)C2)cc1 (stereo not drawn) | / | / | / | / | 56% | /
COc1ccc(NC2c3ccccc3C(=O)N2c2ccccn2)cc1 (stereo not drawn) | 56µM* | -9% | ? | -35% | 2% | 5%
Cc1c(CC(=O)NCc2cccnc2)c2c(n1CC(C)C)CC(C)(C)CC2=O | / | / | / | / | -22% | /
SMILES | BAZ2B inh | Sfp PPTase inh | G9a inh | JMJD2A Tudor inh | 12-LOX inh | HP1b chromo inh
Cc1ccc(C(=O)N/C(=C/c2ccccc2)C(=O)NC(CC(C)C)C(=O)O)cc1 (stereo not drawn) | / | / | / | / | -50% | /
Cc1nn(-c2cc(N3CCCC3)ccc2[N+](=O)[O-])c(=O)c2ccccc12 | -37% | -4% | -17% | -30% | 0% | -17%
CC(=O)N1c2c(cc(Br)cc2S(=O)(=O)N2CCN(c3ccccc3)CC2)CC1C (stereo not drawn) | -17% | / | -52%[59 µM] | ? | -1% | -28%
COc1cc(/C=N/O)cc(Br)c1OC | 4% | 12% | 11%[59 µM] | -19%[57.1 µM] | -12% | 67%
COc1ccccc1C(=O)C1CCCN(C(=O)c2cn3cc(Cl)ccc3n2)C1 (stereo not drawn) | -26% | 8% | 28µM* | -6% | ? | 34%
C=CCn1c(CCC(O)COCCC)n[nH]c1=S (stereo not drawn) | -27% | -3% | -34% | 22µM* | ? | 26%
COc1cccc(C(=O)/C=C/Nc2cc(C)ccc2O)c1 | ? | ? | ? | 56µM* | 0% | 0%
FC(F)(F)c1cccc(N2CCN(C(=S)NC3CCCC3)CC2)c1 | 6% | 10% | 45%[59 µM] | -15% | -18% | 38%
COc1cc(-c2nn3c(COc4ccccc4)nnc3s2)cc(OC)c1OC | -2% | 56µM* | 5µM* | -20% | -6% | ?
CC(=O)C1=C(C)NC(=S)NC1c1ccccc1 (stereo not drawn) | / | / | / | / | -4% | /
Cc1ccn2c(Nc3ccc4c(c3)OCO4)c(-c3ccc(Cl)cc3)nc2c1 | / | / | 2.8µM* | -33% | -2% | -9%
CCN(CC)S(=O)(=O)N(C)Cc1ccc2c(c1)OCCO2 | / | / | / | / | -6% | /
c1ccc(NNC2=NCCCCC2)cc1 | 0% | 13% | 2.5µM* | -6% | ? | 36%
O=C(CSc1ncnc2ccccc12)Nc1cccc2ccccc12 | / | / | / | / | -28% | /
COc1ccc(Nc2ncc(C(=O)Nc3cccc(Cl)c3)c3ccccc23)cc1 | 79µM* | / | -4%[59 µM] | 79µM* | 0% | 6%
Oc1ccc(-c2csc(Nc3ncccn3)n2)cc1O | / | 50µM* | 2.2µM* | 28µM* | 40µM* | 71µM*
COc1ccc(-n2nnc3c(N4CCN(C(=O)Cc5cccs5)CC4)ncnc32)cc1 | / | / | / | / | 22% | /
Cc1noc([C@H]2CCN(S(=O)(=O)c3ccc4c(c3)CCC4)C[C@H]2NC(=O)C2CC2)n1 | / | / | / | / | 28% | /
O=c1n(-c2ccncc2)nc2n1CCN(Cc1ccc(OC(F)(F)F)cc1)C2 | / | / | / | / | 65% | /
COc1cccc(C(=O)NCC2CCCN(Cc3cccnc3)C2)c1OC (stereo not drawn) | / | / | / | / | 37% | /
